Experimental data: PubChem BioAssay (EPA / NIEHS)
More than one record can exist for a structure, and the calls need not agree. The source made the active and inactive calls. How the source made its calls: active means hit-call score of the fitted dose curve at least 0.9, where 1 is the maximum; inactive means score below 0.9.

Assay: ATG_GRE_CIS: Attagene CIS-FACTORIAL HepG2 Assay for human Glucocorticoid Response Elements (GRE) (AID 2282947)
Settings: HepG2 GRE cis-reporter, Attagene multiplex mRNA; actives raise or lower the signal
Procedure, shortened: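 HepG2 cells transiently transfected with multiple cis-promoter reporter units measure endogenous TF activity; 24 h compound exposure. Reporter mRNA quantified by RT-PCR, FAM labelling, HpaI digestion and capillary electrophoresis; bidirectional fit vs DMSO baseline.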

SMILES	outcome	AC50
O=S1(=O)OC(c2cc(Br)c(O)c(Br)c2)(c2cc(Br)c(O)c(Br)c2)c2ccccc21	inactive	–
Cc1cc(Cl)ccc1OCCCC(=O)O	inactive	–
C#C[C@]1(O)CC[C@H]2[C@@H]3CCC4=CC(=O)CC[C@]4(C)[C@H]3CC[C@@]21C	inactive	–
C[C@@H]1O[C@@H](O[C@H]2C[C@@H](O)[C@]3(CO)[C@H]4[C@H](O)C[C@]5(C)[C@@H](C6=CC(=O)OC6)CC[C@]5(O)[C@@H]4CC[C@]3(O)C2)[C@H](O)[C@H](O)[C@H]1O	–	0.287 µM (active)
C[N+](C)(C)Cc1ccccc1	inactive	–
COP(=S)(OC)Oc1cc(Cl)c(I)cc1Cl	–	58.1 µM (active)
O=c1oc2ccccc2c(O)c1C(CC(O)c1ccc(-c2ccc(Br)cc2)cc1)c1ccccc1 (configuration not stated)	inactive	–
CN(N=O)C(N)=O	inactive	–
O=S(=O)(F)C(F)(F)C(F)(F)C(F)(F)C(F)(F)F	inactive	–
OCC(c1ccc(Cl)cc1)c1ccc(Cl)cc1	inactive	–
CCCCC(CC)C(=O)Cl (configuration not stated)	inactive	–
C=CC(F)(C(F)(F)F)C(F)(F)C(F)(F)F (configuration not stated)	inactive	–
CN(C)CCN(C)C	inactive	–
CCCCS(=O)(=O)Cl	inactive	–
Fc1cccc(Cl)c1CCl	inactive	–
Nc1ncn[nH]1	inactive	–
CC(=O)C(F)(F)C(F)(F)F	inactive	–
C#CCOC(=O)/C=C(C)/C=C/CC(C)CCCC(C)C (configuration not stated)	inactive	–
OC(Cc1ccccc1Cl)(Cn1cncn1)C1(Cl)CC1 (configuration not stated)	inactive	–

SMILES	outcome	AC50
Cc1cc(C(F)(C(F)(F)F)C(F)(F)F)ccc1NC(=O)c1cccc(I)c1C(=O)NC(C)(C)CS(C)(=O)=O	inactive	–
CCOc1ccc(N)cc1	inactive	–
O=C(NC(=O)c1c(F)cccc1F)Nc1cc(Cl)c(Oc2ncc(C(F)(F)F)cc2Cl)c(Cl)c1	inactive	–
CN(N=O)c1ccc([N+](=O)[O-])cc1	inactive	–
CCOC(=O)C(SP(=S)(OC)OC)c1ccccc1 (configuration not stated)	inactive	–
COC(F)(C(F)(F)C(F)(F)F)C(F)(C(F)(F)F)C(F)(F)F (configuration not stated)	inactive	–
OC(Cc1ccccc1Cl)(Cn1[nH]cnc1=S)C1(Cl)CC1 (configuration not stated)	inactive	–
CC(F)(F)CC(F)(F)F	inactive	–
O=C/C(Cl)=C(/Cl)C(=O)O	inactive	–
COc1nn(C(=O)NS(=O)(=O)c2ccccc2OC(F)(F)F)c(=O)n1C	inactive	–
Cc1ccc(CCl)cc1	inactive	–
Cl[C@H]1OCCO[C@@H]1Cl	inactive	–
NC(=O)CCl	inactive	–
CC(C)[C@@H](Nc1ccc(C(F)(F)F)cc1Cl)C(=O)OC(C#N)c1cccc(Oc2ccccc2)c1 (some centres not stated)	inactive	–
Cc1cc(C(C)(C)c2ccc(O)c(C)c2)ccc1O	–	79.5 µM (active)
CC1(C)[C@H](C(=O)O[C@H](C#N)c2cccc(Oc3ccccc3)c2)[C@@H]1/C=C(\Cl)C(F)(F)F	inactive	–
ClCCCCl	inactive	–
Cc1ccccc1OP(=O)(Oc1ccccc1)Oc1ccccc1	inactive	–
CCN(N=O)C(N)=O	inactive	–

Assay: ATG_ISRE_CIS: Attagene CIS-FACTORIAL HepG2 Assay for human Interferon Regulatory Factor 1 (IRF1) binding to an Interferon-Stimulated Response Element (ISRE) (AID 2282948)
Settings: HepG2 ISRE cis-reporter (Attagene), mRNA transcription readout; actives raise or lower the signal
Procedure, shortened: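 HepG2 cells transiently transfected with multiplexed cis-promoter reporter units; after 24 h compound exposure, reporter mRNA quantified by RT-PCR, FAM labelling, HpaI digestion and capillary electrophoresis. Bidirectional fit versus DMSO baseline.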

SMILES	outcome	AC50
O=S1(=O)OC(c2cc(Br)c(O)c(Br)c2)(c2cc(Br)c(O)c(Br)c2)c2ccccc21	inactive	–
Cc1cc(Cl)ccc1OCCCC(=O)O	inactive	–
C#C[C@]1(O)CC[C@H]2[C@@H]3CCC4=CC(=O)CC[C@]4(C)[C@H]3CC[C@@]21C	inactive	–
C[C@@H]1O[C@@H](O[C@H]2C[C@@H](O)[C@]3(CO)[C@H]4[C@H](O)C[C@]5(C)[C@@H](C6=CC(=O)OC6)CC[C@]5(O)[C@@H]4CC[C@]3(O)C2)[C@H](O)[C@H](O)[C@H]1O	–	0.279 µM (active)
C[N+](C)(C)Cc1ccccc1	inactive	–
COP(=S)(OC)Oc1cc(Cl)c(I)cc1Cl	–	48.7 µM (active)
O=c1oc2ccccc2c(O)c1C(CC(O)c1ccc(-c2ccc(Br)cc2)cc1)c1ccccc1 (configuration not stated)	inactive	24.9 µM (active)
CN(N=O)C(N)=O	inactive	–
O=S(=O)(F)C(F)(F)C(F)(F)C(F)(F)C(F)(F)F	inactive	–
OCC(c1ccc(Cl)cc1)c1ccc(Cl)cc1	–	54.6 µM (active)
CCCCC(CC)C(=O)Cl (configuration not stated)	inactive	–
C=CC(F)(C(F)(F)F)C(F)(F)C(F)(F)F (configuration not stated)	inactive	–
CN(C)CCN(C)C	inactive	–
CCCCS(=O)(=O)Cl	inactive	–
Fc1cccc(Cl)c1CCl	inactive	–
Nc1ncn[nH]1	inactive	–
CC(=O)C(F)(F)C(F)(F)F	inactive	–
C#CCOC(=O)/C=C(C)/C=C/CC(C)CCCC(C)C (configuration not stated)	inactive	–
OC(Cc1ccccc1Cl)(Cn1cncn1)C1(Cl)CC1 (configuration not stated)	inactive	–

SMILES	outcome	AC50
Cc1cc(C(F)(C(F)(F)F)C(F)(F)F)ccc1NC(=O)c1cccc(I)c1C(=O)NC(C)(C)CS(C)(=O)=O	inactive	–
CCOc1ccc(N)cc1	inactive	–
O=C(NC(=O)c1c(F)cccc1F)Nc1cc(Cl)c(Oc2ncc(C(F)(F)F)cc2Cl)c(Cl)c1	inactive	–
CN(N=O)c1ccc([N+](=O)[O-])cc1	inactive	–
CCOC(=O)C(SP(=S)(OC)OC)c1ccccc1 (configuration not stated)	inactive	–
COC(F)(C(F)(F)C(F)(F)F)C(F)(C(F)(F)F)C(F)(F)F (configuration not stated)	inactive	–
OC(Cc1ccccc1Cl)(Cn1[nH]cnc1=S)C1(Cl)CC1 (configuration not stated)	–	100 µM (active)
CC(F)(F)CC(F)(F)F	inactive	–
O=C/C(Cl)=C(/Cl)C(=O)O	–	100 µM (active)
COc1nn(C(=O)NS(=O)(=O)c2ccccc2OC(F)(F)F)c(=O)n1C	inactive	–
Cc1ccc(CCl)cc1	inactive	–
Cl[C@H]1OCCO[C@@H]1Cl	inactive	–
NC(=O)CCl	inactive	–
CC(C)[C@@H](Nc1ccc(C(F)(F)F)cc1Cl)C(=O)OC(C#N)c1cccc(Oc2ccccc2)c1 (some centres not stated)	inactive	–
Cc1cc(C(C)(C)c2ccc(O)c(C)c2)ccc1O	–	50 µM (active)
CC1(C)[C@H](C(=O)O[C@H](C#N)c2cccc(Oc3ccccc3)c2)[C@@H]1/C=C(\Cl)C(F)(F)F	inactive	–
ClCCCCl	inactive	–
Cc1ccccc1OP(=O)(Oc1ccccc1)Oc1ccccc1	–	7.35 µM (active)
CCN(N=O)C(N)=O	inactive	–
